This note sets out measurements from PubChem BioAssay (Tox21).

Experiment [1] is described as follows: qHTS assay to identify small molecule agonists of H2AX (AID 1224845; active = well fitted activation curve with a large enough effect in the signal ratio in the repeat runs, not every such curve was filed as active; the % refers to the signal ratio). The method, boiled down: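 Phospho-H2AX Ser139 measured by HTRF (ex 320 nm; em 665 and 620 nm) after 24 hr antibody incubation. Compounds, 15 concentrations, 0.76% DMSO, were applied to CHO-K1 cells for 3hr at 37C before lysis.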
Background: qHTS replaces the single test concentration by a dilution series.

Experiment [2] can be described thus: qHTS assay to identify small molecule agonists of the hypoxia (HIF-1) signaling pathway (AID 1224846; active = well fitted activation curve with a large enough effect in the signal ratio in the repeat runs, not every such curve was filed as active; the % refers to the signal ratio). In outline: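 HRE-bla ME-180 cells (beta-lactamase reporter under hypoxia response element) were plated at 2,000 cells/well in medium with 0.5% dialyzed FBS, rested 5 hrs, then given compounds in DMSO for 17 hrs at 37C, 5% CO2. Reporter induction was read with CCF4-AM FRET substrate.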

Experiment [3] in a line: qHTS assay to identify small molecule antagonists of the estrogen related receptor (ERR) signaling pathway from Tox21 library (AID 1224848). Note: nearly all actives have a fitted effect of over 50% in size. Note: potency is the fitted concentration of half-maximal effect. In outline:
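Reading was by luminescence 30 min after ONE-Glo addition. Before that, ERR cells at 2,000 per well had rested 6 h at 37 C/5% CO2 and then received pin-tooled compounds in DMSO for 18 h at 37 C.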

Experiment [4] in a line: qHTS assay to identify small molecule agonists of the estrogen related receptor (ERR) signaling pathway from Tox21 library (AID 1224849; calls by dose curve; note: nearly all actives have a fitted effect of over 15% in size). Particulars: ERR reporter cell line, ONE-Glo luciferase, 18 h; at 92.4 µM (top of the series) unless noted. In outline: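 ERR reporter cell line (NTP) seeded, rested 6 h at 37 C/5% CO2, then pinned with Tox21 compounds in DMSO. After 18 h at 37 C, ONE-Glo luciferase luminescence was read following 30 min at room temperature.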

Experiment [5] is described as follows: qHTS RealTime-Glo MT Cell Viability Assay in HEK293 cells - 32 hour (AID 1224868). Note: nearly all actives have a fitted effect of over 50% in size. Note: potency is the fitted concentration of half-maximal effect. The method, boiled down:
(§1)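 Cells + reagent dispensed (600 cells/well, HEK293) → 5 h at 37 C/5% CO2 → 23 nL compound in DMSO pinned → 40 h at 37 C → luminescence read at 0, 8, 16, 24, 32, 40 h.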

Experiment [6] can be described thus: A CellTox Green Cytotoxicity Assay to monitor cytotoxicity in HEK293 cells - 0 hour (AID 1224869). Note: nearly all actives have a fitted effect of over 50% in size. In outline:
(§2)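 HEK293 cells premixed with CellTox Green dye were seeded at 600 cells/well and left 5 h at 37 C/5% CO2 before pin transfer of 23 nL compound in DMSO. Fluorescence from dye bound to dead-cell DNA was read during 40 h treatment.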

Experiment [7] is described as follows: A CellTox Green Cytotoxicity Assay to monitor cytotoxicity in HEK293 cells - 40 hour (AID 1224871). Note: nearly all actives have a fitted effect of over 45% in size. The method, boiled down:
as §2

The nature of experiment [8]: qHTS RealTime-Glo MT Cell Viability Assay in HEK293 cells - 16 hour (AID 1224872). Note: nearly all actives have a fitted effect of over 50% in size. Note: potency is the fitted concentration of half-maximal effect. In outline:
as §1

Experiment [9] can be described thus: qHTS RealTime-Glo MT Cell Viability Assay in HepG2 cells - 8 hour (AID 1224873). Note: nearly all actives have a fitted effect of over 55% in size. The method, boiled down:
(§3)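 Real-time viability: cells seeded at 600 per well together with NanoLuc and cell-permeant prosubstrate, compounds added after 5 h incubation. Luminescence tracked at 0, 8, 16, 24, 32 and 40 h of exposure.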

A short description of experiment [10]: qHTS RealTime-Glo MT Cell Viability Assay in HEK293 cells - 40 hour (AID 1224874). Note: nearly all actives have a fitted effect of over 50% in size. Note: potency is the fitted concentration of half-maximal effect. The note with it: RealTime-Glo luminescence; max response: stronger effect = lower value. In outline: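 HEK293 cells mixed with RealTime-Glo reagents (NanoLuc plus cell-permeant prosubstrate) at 600 cells/well, preincubated 5 h at 37 C/5% CO2, then given 23 nL compound in DMSO. Nonlytic luminescence from viable cells was read at 0, 8, 16, 24, 32 and 40 h.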

Experiment [11] in a line: A CellTox Green Cytotoxicity Assay to monitor cytotoxicity in HEK293 cells - 24 hour (AID 1224875). Note: nearly all actives have a fitted effect of over 45% in size. In outline: as §2
Experiment [12] is described as follows: A CellTox Green Cytotoxicity Assay to monitor cytotoxicity in HepG2 cells - 16 hour (AID 1224876). Note: nearly all actives have a fitted effect of over 45% in size. The method, boiled down: (§4)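 HepG2 cells were seeded together with the CellTox Green dye at 600 cells/well, left 5 h at 37 C/5% CO2, then given compounds in DMSO. Fluorescence from dye bound to dead-cell DNA was read repeatedly over 40 h of treatment at 37 C.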

Experiment [13] can be described thus: qHTS RealTime-Glo MT Cell Viability Assay in HepG2 cells - 32 hour (AID 1224877). Note: nearly all actives have a fitted effect of over 55% in size. In outline:
(§5)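 Real-time, nonlytic viability: 600 HepG2 cells/well mixed with NanoLuc enzyme plus prosubstrate; 5 h settle, compound (DMSO) added by pintool; luminescence monitored over 40 h at 37 C.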

The nature of experiment [14]: A CellTox Green Cytotoxicity Assay to monitor cytotoxicity in HepG2 cells - 24 hour (AID 1224878). Note: nearly all actives have a fitted effect of over 45% in size. In outline:
as §4

A short description of experiment [15]: A CellTox Green Cytotoxicity Assay to monitor cytotoxicity in HepG2 cells - 40 hour (AID 1224879). Note: nearly all actives have a fitted effect of over 40% in size. The method, boiled down: as §4
Experiment [16] is described as follows: qHTS assay to identify small molecule agonists of the hypoxia (HIF-1) signaling pathway - cell viability counter screen (AID 1224844; calls by dose curve; note: nearly all actives have a fitted effect of over 50% in size). In outline: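 HRE-bla ME-180 cells in medium with 0.5% dialyzed FBS were preincubated 5 hrs at 37C, exposed to compounds for 17 hrs, then viability was read as CellTiter-Glo luminescence after 30 min at room temperature, in the reporter wells.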

The nature of experiment [17]: qHTS assay to identify small molecule agonists of H2AX - cell viability counter screen (AID 1224847; calls by dose curve;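 note: wild-type CHO-K1 cells; top concentration of the series differs between compounds; nearly all actives have a fitted effect of over 30% in size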). In outline:
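CHO-K1 wt, 1000 cells/well, o/n 37C; cpds 15 conc, 3 h 37C, 0.76% DMSO; CellTiter-Glo, 30 min RT, luminescence.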

Experiment [18] in a line: qHTS RealTime-Glo MT Cell Viability Assay in HepG2 cells - 24 hour (AID 1224867). Note: nearly all actives have a fitted effect of over 50% in size. The method, boiled down:
as §5

The nature of experiment [19]: qHTS RealTime-Glo MT Cell Viability Assay in HepG2 cells - 40 hour (AID 1224870). Note: nearly all actives have a fitted effect of over 50% in size. In outline:
as §3

A number with no mark means an inactive call. Inconclusive results are not listed. Calls of active or inactive are those of the source. Unless noted, calls come from the whole dose curve; as a rule, active = well fitted curve in the direction sought with a large enough effect in the repeat runs; inconclusive = weak or mixed curves; inactive = no such curve, though single readings can be large; an effect the other way counts as inactive or inconclusive.
% is set by controls: 0 for no effect and ±100 for the full control effect.

In the case of `Cc1nc2sccn2c(=O)c1CCN1CCC(=C(c2ccc(F)cc2)c2ccc(F)cc2)CC1`, the Potency entry in [1], in experiment [6], in [7], in experiment [11], in [12] and in [13] was “inactive” each time. The Potency entry in [14] and in experiment [15] was “inactive” throughout. Also, the call in [2] and in experiment [9] was inactive. For the same molecule, the Potency in [3] is 26.6 µM (active); in experiment [5], 3.38 µM (active); in experiment [8], 3.01 µM (active); in [10], 4.25 µM (active). Further, the activity change, positive = activation in [4] was -44.9% [at 42.5 µM].

`SCCOCCOCCS`: the Potency result in experiment [16], in experiment [17], in [5], in experiment [6], in [19] and in experiment [7] was “inactive” throughout. For the same molecule, the Potency entry in experiment [11], in experiment [12], in experiment [13] and in [15] was “inactive” each time. Further, the call in [2], in experiment [18] and in experiment [9] was inactive. In addition, the max response in experiment [10] is -3.19%.

Consider `CS(C)=O`, for which the Potency entry in [1], in experiment [17], in [6], in experiment [19], in experiment [7] and in experiment [8] was “inactive” in each case. The Potency entry in [11], in experiment [12], in [13], in experiment [14] and in [15] was “inactive” throughout. Moreover, the call in [2], in experiment [18] and in [9] was inactive.

`Nc1ccc(-c2ccc(F)cc2)cc1`: the outcome in experiment [2], in experiment [18] and in experiment [9] was inactive. Further, the Potency result in experiment [17], in [3], in experiment [5], in [6], in [19] and in [11] was “inactive” each time. In addition, the Potency result in [12], in experiment [13], in experiment [14] and in experiment [15] was “inactive” throughout. Moreover, the activity change, positive = activation in experiment [4] is 52% (active). In experiment [10], the max response was -22.4%.

As to `O=c1[nH]nc(-c2ccc([N+](=O)[O-])o2)o1`, the Potency entry in experiment [16], in experiment [17], in experiment [5], in experiment [6], in experiment [19] and in experiment [7] was “inactive” each time. The Potency result in experiment [8], in [11], in experiment [12], in [13], in [14] and in experiment [15] was “inactive” in each case. The molecule was classed as inactive in experiment [2], in [18] and in experiment [9]. In addition, the activity change, positive = activation in experiment [4] is -20.3%. Also, in experiment [10], the max response was -1.91%.

Regarding `CC[C@H](NC(C)C)[C@H](O)c1ccc(O)c2[nH]c(=O)ccc12`, the Potency entry in [16], in experiment [17], in [3], in experiment [5], in experiment [6] and in experiment [19] was “inactive” in each case. For the same molecule, the Potency entry in experiment [7], in experiment [8], in experiment [11], in experiment [12], in experiment [13] and in experiment [14] was “inactive” in each case. Further, the Potency result in [15] was “inactive”. The activity change, positive = activation in [4] was 4.6% [at 42.5 µM]. In addition, the molecule was called inactive in experiment [18] and in experiment [9]. The max response in experiment [10] was 5.21%.

In the case of `C=C(C)C(=O)OCCCCCCCCCCOC(=O)C(=C)C`, the Potency entry in experiment [16], in experiment [17], in [3], in experiment [5], in experiment [6] and in [19] was “inactive” each time. The Potency entry in experiment [7], in experiment [8], in [11], in [12], in experiment [13] and in experiment [14] was “inactive” each time. Also, the Potency entry in experiment [15] is “inactive”. In addition, the call in experiment [2] and in experiment [9] was inactive. In addition, the activity change, positive = activation in experiment [4] was 1.48%. Also, the max response in [10] was -16.4%.

Regarding `O=C(O)c1cc(C(=O)O)c(C(=O)O)cc1C(=O)O`, the Potency result in [16], in [1], in [3], in [5], in [6] and in experiment [19] was “inactive” in each case. Also, the Potency result in [7], in experiment [8], in [11], in experiment [12], in experiment [13] and in [14] was “inactive” in each case. Also, the Potency entry in experiment [15] was “inactive”. The result in experiment [2], in experiment [18] and in experiment [9] was inactive. In addition, in experiment [4], the activity change, positive = activation was 4.66%. Besides, the max response in experiment [10] is 0.796%.

Consider `CC(C)CCCCCOC(=O)CS`, for which the Potency entry in [16], in [17], in [5], in experiment [6], in experiment [19] and in experiment [7] was “inactive” each time. In addition, the Potency result in [8], in experiment [11], in [12], in experiment [13], in experiment [14] and in experiment [15] was “inactive” throughout. The molecule was called inactive in [2], in [18] and in experiment [9]. Moreover, in [10], the max response is 4.02%.

In the case of `O=C(c1ccc(Cl)cc1)c1ccc(Cl)cc1`, the Potency entry in [1], in experiment [5], in experiment [6], in [19], in experiment [8] and in experiment [11] was “inactive” each time. The Potency result in [12] and in [13] was “inactive” each time. The outcome in [2], in [18] and in experiment [9] was inactive. In addition, the max response in [10] was -15%.

Take `O=C(OCCCCCOC(=O)c1ccccc1)c1ccccc1`: the Potency result in [16], in [17], in experiment [3], in experiment [6], in experiment [19] and in experiment [11] was “inactive” each time. The Potency entry in experiment [12], in experiment [13], in experiment [14] and in experiment [15] was “inactive” in each case. Besides, the molecule was called inactive in experiment [2], in experiment [18] and in [9]. For the same molecule, the activity change, positive = activation in experiment [4] is 7.15%.

As to `C[C@]12CCC(=O)C=C1[C@@H]1C[C@@H]1[C@H]1[C@@H]3[C@@H]4C[C@@H]4[C@@]4(CCC(=O)O4)[C@@]3(C)CC[C@@H]12`, the Potency entry in [16], in experiment [1], in experiment [6], in experiment [7], in experiment [11] and in experiment [12] was “inactive” in each case. In addition, the Potency result in experiment [13], in [14] and in experiment [15] was “inactive” each time. Also, the call in experiment [2], in [18] and in experiment [9] was inactive. In addition, the Potency in experiment [3] was 26.6 µM (active). Also, the activity change, positive = activation in [4] is -43.4% [at 42.5 µM].

As for `CCOC(C)OCC`, the Potency result in [1], in experiment [17], in experiment [5], in experiment [6], in experiment [8] and in experiment [11] was “inactive” throughout. Moreover, the Potency result in [12], in experiment [13], in experiment [14] and in experiment [15] was “inactive” each time. Moreover, the molecule was called inactive in experiment [2], in [18] and in experiment [9]. Besides, the max response in experiment [10] is -0.223%.
